Experimental findings from PubChem BioAssay (EPA / NIEHS) are described below.

The source made the active and inactive calls. The calls were made as follows: active = hit-call score of the fitted dose curve at least 0.9, where 1 is the maximum; inactive = score below 0.9.

Assay [1] is described as follows: BSK_KF3CT_SRB: Viability Assessment in the BioMAP Diversity Plus: KF3CT Assay (AID 2283069).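 Also: total protein by sulforhodamine B staining as a cytotoxicity measure; read 24 h after compound addition.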 Conditions: primary human keratinocytes with fibroblasts. The essentials: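 Human primary keratinocyte plus foreskin fibroblast co-culture exposed to chemicals for 24 h. Total protein measured by 0.1% sulforhodamine B staining after 10% TCA fixation, read at 560 nm; bidirectional fitting versus DMSO baseline.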

Read-out in assay [2]: Interleukin-1 alpha (IL1a), IL1A (gene 3552)
As to the kind of experiment: BSK_KF3CT_IL1a: BioMAP Diversity Plus: KF3CT Assay for Interleukin-1 alpha (IL1a) Biomarker Activity (AID 2283070). Particulars: primary human keratinocytes with fibroblasts; actives raise or lower the signal. The essentials: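 Human keratinocyte plus foreskin fibroblast primary co-culture, sampled 24 h after chemical dosing. IL-1a measured by ELISA; responses fitted bidirectionally against DMSO baseline (negative control), so gain or loss of signal both count.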

Read-out in assay [3]: TIMP metallopeptidase inhibitor 2 (TIMP2), TIMP2 (gene 7077)
The assay can be described thus: BSK_KF3CT_TIMP2: BioMAP Diversity Plus: KF3CT Assay for TIMP metallopeptidase inhibitor 2 (TIMP2) Biomarker Activity (AID 2283071). Conditions: primary human keratinocytes with fibroblasts; actives raise or lower the signal. The essentials: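 Co-culture of human primary keratinocytes and foreskin fibroblasts, measured 24 h after chemical dosing. TIMP-2 quantified by ELISA and fitted in both directions relative to DMSO. Cytotoxicity checked in parallel cultures by SRB total-protein staining.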

Read-out in assay [4]: C-C motif chemokine 2 (Homo sapiens) (UniProt P13500)
As to the kind of experiment: BSK_KF3CT_MCP1: BioMAP Diversity Plus: KF3CT Assay for Monocyte Chemoattractant Protein 1 (MCP1/CCL2) Biomarker Activity (AID 2283073). Particulars: primary human keratinocytes with fibroblasts; actives raise or lower the signal. The essentials:
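Biomarker MCP-1 is measured by ELISA in primary human keratinocytes co-cultured with foreskin fibroblasts, 24 h after chemical treatment; DMSO serves as the negative control and activity baseline.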

Read-out in assay [5]: Matrix Metallopeptidase 9 (MMP9), MMP9 (gene 4318)
As to the kind of experiment: BSK_KF3CT_MMP9: BioMAP Diversity Plus: KF3CT Assay for Matrix Metallopeptidase 9 (MMP9) Biomarker Activity (AID 2283074).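 As to AC50: MMP9 protein level quantified by ELISA in the co-culture.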 Particulars: primary human keratinocytes with fibroblasts; actives raise or lower the signal. The essentials:
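Keratinocyte plus foreskin fibroblast human primary skin co-culture was dosed with chemical and MMP-9 was quantified by ELISA 24 h later. Bidirectional curve fitting used DMSO as negative control and activity baseline.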

Read-out in assay [6]: urokinase plasminogen activator (uPA), PLAU (gene 5328)
The assay can be described thus: BSK_KF3CT_uPA: BioMAP Diversity Plus: KF3CT Assay for urokinase plasminogen activator (uPA) Biomarker Activity (AID 2283075). Conditions: primary human keratinocytes with fibroblasts; actives raise or lower the signal. The essentials:
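Human keratinocyte plus foreskin fibroblast primary co-culture exposed to chemical for 24 h. uPA levels were quantified by ELISA, and activity was fitted bidirectionally against a DMSO negative-control baseline.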

Read-out in another assay: CD40, CD40 (gene 958)
The assay can be described thus: BSK_LPS_CD40: BioMAP Diversity Plus: LPS Assay for CD40 Biomarker Activity (AID 2283076). Particulars: primary human HUVEC with PBMC; actives raise or lower the signal. The essentials: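 Using a multiplexed primary human co-culture (umbilical vein endothelium plus PBMC), CD40 was read by ELISA 24 h after dosing, with cytotoxicity tracked by sulforhodamine B staining of parallel cultures and activity fitted bidirectionally versus DMSO.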

Read-out in assay [7]: E-selectin (Homo sapiens) (UniProt P16581)
The assay can be described thus: BSK_LPS_Eselectin: BioMAP Diversity Plus: LPS Assay for Eselectin Biomarker Activity (AID 2283077). Particulars: primary human HUVEC with PBMC; actives raise or lower the signal. Summed up: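 Dose chemical onto LPS-driven HUVEC/PBMC co-culture; after 24 h, run ELISA for E-selectin; fit up- and down-going responses relative to DMSO control.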

Read-out in assay [8]: Interleukin-8 (IL8), CXCL8 (gene 3576)
The assay can be described thus: BSK_LPS_IL8: BioMAP Diversity Plus: LPS Assay for Interleukin-8 (IL8) Biomarker Activity (AID 2283078). Particulars: primary human HUVEC with PBMC; actives raise or lower the signal. Summed up: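 In this LPS system, chemical-treated human umbilical vein endothelium/PBMC co-cultures were harvested at 24 h for IL-8 ELISA.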

Chain of E-selectin (Homo sapiens) (P16581 whole entry, looked up): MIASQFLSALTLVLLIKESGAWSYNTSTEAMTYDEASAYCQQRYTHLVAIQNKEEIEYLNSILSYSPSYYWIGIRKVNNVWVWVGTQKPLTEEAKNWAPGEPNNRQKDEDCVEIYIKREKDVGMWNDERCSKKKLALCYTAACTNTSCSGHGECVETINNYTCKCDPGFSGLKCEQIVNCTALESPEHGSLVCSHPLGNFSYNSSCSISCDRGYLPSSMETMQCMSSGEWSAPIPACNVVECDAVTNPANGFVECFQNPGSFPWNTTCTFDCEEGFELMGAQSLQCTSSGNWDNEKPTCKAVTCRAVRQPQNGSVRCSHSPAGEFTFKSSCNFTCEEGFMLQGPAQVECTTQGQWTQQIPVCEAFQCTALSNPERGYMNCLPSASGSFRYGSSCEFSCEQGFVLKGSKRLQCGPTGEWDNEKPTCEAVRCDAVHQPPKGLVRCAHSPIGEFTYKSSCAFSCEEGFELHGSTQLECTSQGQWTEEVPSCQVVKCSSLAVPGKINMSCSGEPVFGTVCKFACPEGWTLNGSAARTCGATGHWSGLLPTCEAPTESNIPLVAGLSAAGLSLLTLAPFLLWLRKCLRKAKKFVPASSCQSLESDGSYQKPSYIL

For the molecule `OC(c1ccc(Cl)cc1)(c1ccc(Cl)cc1)C(Cl)(Cl)Cl`, the AC50 in [1] is 6.45 µM (active); in assay [2], 8.05 µM (active); in assay [3] it was 9.48 µM (active); in assay [4], 11 µM (active); in assay [5], 7.26 µM (active); in assay [6], 7.28 µM (active). In addition, the AC50 with CD40, CD40 (gene 958) is 30.5 µM (active); in [7] it was 30.9 µM (active); in [8], 30.6 µM (active).
With `CC(C)Nc1nc(Cl)nc(NC(C)C)n1`, the outcome in [1], in [2], in [3], in [4], in [5] and in assay [6] was inactive. The outcome in the assay with CD40, CD40 (gene 958) is “inactive”; in assay [7], “inactive”; in assay [8] it was “inactive”.
`Clc1cccc(C(Cl)(Cl)Cl)n1`: the result in assay [1], in [2], in [3], in assay [4], in assay [5] and in [6] was inactive. Besides, the outcome with CD40, CD40 (gene 958) is “inactive”; in assay [7], “inactive”; in assay [8] it was “inactive”.
Take `Cc1c(COC(=O)[C@@H]2[C@H](/C=C(\Cl)C(F)(F)F)C2(C)C)cccc1-c1ccccc1`: the outcome in assay [1], in assay [2], in [3], in assay [4], in assay [5] and in assay [6] was inactive. The outcome in the assay with CD40, CD40 (gene 958) was “inactive”; in [7], “inactive”. Moreover, the AC50 in assay [8] was 5.39 µM (active).
In the case of `C=C(C)CN(CC)c1c([N+](=O)[O-])cc(C(F)(F)F)cc1[N+](=O)[O-]`, the outcome in [1], in [2], in assay [3], in [4], in assay [5] and in assay [6] was inactive. Also, the result in [7] and in [8] was inactive. Besides, the AC50 with CD40, CD40 (gene 958) was 20 µM (active).
Regarding `CCNC(=O)NC(=O)C(C#N)=NOC`, the outcome was “inactive” in [1]; “inactive” in assay [2]; “inactive” in assay [3]; “inactive” in [5]; “inactive” in assay [6]; “inactive” in the assay with CD40, CD40 (gene 958). Moreover, the outcome in assay [7] and in assay [8] was inactive.
Take `CCCCC(O)(Cn1cncn1)c1ccc(Cl)cc1Cl` (stereo not drawn): the result in [1], in [2], in assay [3], in [4], in assay [5] and in assay [6] was inactive. Moreover, the outcome was “inactive” in the assay with CD40, CD40 (gene 958); “inactive” in [7]; “inactive” in [8].
For the molecule `CC(C)NC(=O)N1CC(=O)N(c2cc(Cl)cc(Cl)c2)C1=O`, the result in assay [1], in [2], in [3], in [4], in assay [5] and in assay [6] was inactive. The outcome in the assay with CD40, CD40 (gene 958) was “inactive”; in assay [7] it was “inactive”; in [8] it was “inactive”.
On to `O=C1C2CC=CCC2C(=O)N1SC(Cl)(Cl)Cl` (stereo not drawn), for which the AC50 is 5.79 µM (active) in assay [1]; 11.2 µM (active) in assay [3]; 11.8 µM (active) in assay [4]; 8.54 µM (active) in assay [5]; 22.3 µM (active) in the assay with CD40, CD40 (gene 958); 29.5 µM (active) in assay [7]. For the same molecule, in assay [8], the AC50 was 25.2 µM (active).
Take `COCC(=O)N(c1c(C)cccc1C)C(C)C(=O)OC` (stereo not drawn): the outcome in assay [1], in [2], in [3], in assay [4], in assay [5] and in [6] was inactive. Moreover, the outcome in the assay with CD40, CD40 (gene 958) is “inactive”; in assay [7], “inactive”; in assay [8], “inactive”.
Turning to `COc1cc(OC)nc(NC(=O)NS(=O)(=O)c2ncccc2OCC(F)(F)F)n1`, the outcome in assay [1], in assay [2], in assay [3], in assay [4], in assay [5] and in assay [6] was inactive. Also, the outcome in the assay with CD40, CD40 (gene 958) is “inactive”; in [7], “inactive”; in [8], “inactive”.
Take `Cn1c(-c2ccccc2)cc(-c2ccccc2)[n+]1C`: the outcome in assay [1] was “inactive”; in [2], “inactive”; in assay [4], “inactive”; in [5], “inactive”; with CD40, CD40 (gene 958) it was “inactive”; in [7] it was “inactive”. The result in assay [8] was inactive. The half-maximal activity concentration (AC50) in [3] was 23.8 µM (active); in assay [6], 12 µM (active).
On to `CCCN(CC)CC1COC2(CCC(C(C)(C)C)CC2)O1` (stereo not drawn), for which the outcome was “inactive” in [1]; “inactive” in [2]; “inactive” in [5]; “inactive” in assay [6]; “inactive” with CD40, CD40 (gene 958); “inactive” in assay [7]. Further, the AC50 in assay [3] is 6.62 µM (active); in assay [4], 0.739 µM (active); in [8] it was 15.7 µM (active).
As to `COC(=O)c1c(C(F)F)nc(C(F)(F)F)c(C2=NCCS2)c1CC(C)C`, the outcome in assay [1], in [2], in [3], in assay [4], in assay [5] and in [6] was inactive. Further, the result in [7] and in [8] was inactive. The AC50 with CD40, CD40 (gene 958) is 7.78 µM (active).
For `CCC(C)n1c(=O)[nH]c(C)c(Br)c1=O` (stereo not drawn), the result in assay [1], in assay [2], in [3], in assay [4], in assay [5] and in assay [6] was inactive. For the same molecule, the outcome in the assay with CD40, CD40 (gene 958) was “inactive”; in assay [7] it was “inactive”; in [8] it was “inactive”.
On to `CCOc1nc(F)cc2nc(S(=O)(=O)Nc3c(Cl)cccc3Cl)nn12`, for which the result in assay [1], in assay [2], in [3], in assay [4], in [5] and in [6] was inactive. The outcome was “inactive” with CD40, CD40 (gene 958) and “inactive” in assay [8]. The AC50 in assay [7] is 20 µM (active).
With `COCC(C)N(C(=O)CCl)c1c(C)csc1C` (stereo not drawn), the outcome in assay [1], in assay [2], in [3], in [4], in assay [5] and in [6] was inactive. Further, the outcome with CD40, CD40 (gene 958) is “inactive”; in assay [7] it was “inactive”; in [8], “inactive”.
In the case of `CO/N=C(/C1=NOCCO1)c1ccccc1Oc1ncnc(Oc2ccccc2Cl)c1F`, the result in [1], in [3] and in assay [6] was inactive. Also, the AC50 in assay [2] is 20 µM (active); in assay [4], 28.6 µM (active); in assay [5], 30.6 µM (active); with CD40, CD40 (gene 958) it was 13 µM (active); in assay [7] it was 15.2 µM (active); in [8], 20 µM (active).
`Clc1nc(Cl)nc(Nc2ccccc2Cl)n1`: the outcome in assay [1], in [2], in assay [3], in assay [4], in assay [5] and in assay [6] was inactive. Further, the outcome with CD40, CD40 (gene 958) was “inactive”; in assay [7], “inactive”; in [8] it was “inactive”.

Usually AC50 stands for the midpoint of the concentration-response curve, whichever way the signal moves.
